Hit rate of the full screen: of about 1,200 compounds, about 20 (2%) were called active. Another 23% or so got no clear call; they are omitted. Shown is part of a subset that was picked to be rich in actives. A number with no mark means an inactive call. Calls come from the whole dose curve; as a rule, active = well fitted inhibition curve with a large enough effect; inconclusive = small, poorly fitted or top-dose-only effect; inactive = no such curve, though single readings can be large or run the other way.
These molecules were tested against Transcriptional regulator ERG (Homo sapiens) (UniProt P11308) (assay: qHTS for Small Molecule Inhibitors of the ERG Ets/DNA interaction: HTRF assay against cherry picks). Details: His-ERG Ets domain with biotin-DNA; series mostly up to 154 µM; activity change, negative = inhibition: at the top concentration.
Transcriptional regulator ERG (Homo sapiens), sequence (P11308 whole entry, looked up, the tested form may be a part): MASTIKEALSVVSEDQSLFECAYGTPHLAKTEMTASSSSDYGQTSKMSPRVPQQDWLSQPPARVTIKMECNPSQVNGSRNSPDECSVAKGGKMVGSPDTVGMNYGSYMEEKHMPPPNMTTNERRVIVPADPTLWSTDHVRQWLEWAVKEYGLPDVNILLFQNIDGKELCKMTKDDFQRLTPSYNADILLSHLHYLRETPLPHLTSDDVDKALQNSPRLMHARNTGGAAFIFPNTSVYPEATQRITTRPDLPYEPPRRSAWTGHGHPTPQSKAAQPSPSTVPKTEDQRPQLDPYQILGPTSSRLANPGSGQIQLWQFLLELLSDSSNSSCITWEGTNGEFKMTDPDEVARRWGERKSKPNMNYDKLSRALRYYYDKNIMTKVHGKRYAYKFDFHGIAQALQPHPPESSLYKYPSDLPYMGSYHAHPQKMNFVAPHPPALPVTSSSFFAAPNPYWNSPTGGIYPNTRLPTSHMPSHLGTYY
Description: The Ets family of proteins is a family of ~30 conserved transcription factors defined by the presence of an ~85 amino acid domain referred to as the Ets domain, which mediates sequence-specific DNA binding to a core DNA element GGAA/T.The Ets family member ERG has been linked to several neoplasms. […] More extensive studies of the effects of over-expression of ERG in prostate cells have recently been carried out and have shown that over-expression of ERG results in increased invasion. […] We will carry out a high throughout screen to identify inhibitors of the interaction between ERG and DNA using a fluorescence polarization (FP) assay with a His-tagged ERG Ets domain and fluorescently-labeled DNA probes to develop small molecule inhibitors of this interaction as probes to test this hypothesis and lay the groundwork for the development of targeted therapies against ERG. This is the counterscreen against the cherry picks. NIH Molecular Libraries Probe Production Network [MLPCN] NIH Chemical Genomics Center [NCGC] Grant: NS066464 PI Name: John Bushweller, University of Virgina
2 ul of protein solution (200 nM ERG domain in 300mM KCl, 50mM Tris-HCl, 1mM EDTA, 1mM DTT, pH 7.5); 20 nl Control plate and compound library plate; 2 ul of 200 nM biotin-DNA; incubate for 10 min at RT; 1 ul of anti-His antibody conjugated to the long-life fluorescent cryptate donner […] (5ng/ul) and streptavidin conjugated to the acceptor compound […] (0.2 ng/ul) mix; incubate 10 min and measure FRET (Excitation = 320 nm, Emission = 615, 665 nm).
Potency is the fitted concentration of half-maximal effect.

Row | Structure (SMILES) | activity change, negative = inhibition [%] | Potency
1 | CCCC(=O)Nn1cnc2c(c1=O)C1(CCCCC1)Cc1ccccc1-2 | -1.01 | 
2 | Cc1ccc(NC(=O)CSc2nc3ccccc3c3nc(CCn4c(C)nc5ccccc54)nn23)cc1F | -14.4 | 
3 | O=S(=O)(c1ccccc1)c1cnc(-c2cccnc2)nc1-c1ccccc1 | -15.6 | 
4 | O=C(COc1ccccc1)Nc1ccc2c(c1)Cc1cc(NC(=O)COc3ccccc3)ccc1-2 | -25.6 | 
5 | CSc1ccccc1NC(=O)CN(C)C(=O)/C=C/c1ccccc1 | -23.6 | 
6 | CCN(C(=O)CSc1nc2cc(C(=O)O)ccc2c(=O)n1Cc1ccccc1)c1ccccc1 | -26.9 | 
7 | CCc1cc(C(=O)NNC(=S)Nc2cccc(C)c2)cs1 | -26.5 | 
8 | Cc1ccnn1-c1ccc(C(=O)OCC(=O)Nc2ccc(F)cc2)cc1 | -27.1 | 
9 | CN(C)c1nc2n(c(=S)n1)CCS2 | -23.1 | 
10 | CC(Oc1ccc(C(=O)c2ccc(F)cc2)cc1)C(=O)N1CCOCC1 (stereo not drawn) | -25.3 | 
11 | Cc1c(NC(=O)c2cc(-n3cnnc3)ccc2Cl)cccc1-c1nc2ccccc2s1 | -29.4 | 
12 | O=C(C1CCN(CCc2ccccc2)CC1)N1CCOCC1 | -17 | 
13 | Nc1ccc2[nH]ncc2c1 | -70.6 | 
14 | CC1CCN(S(=O)(=O)c2ccc(Cl)s2)CC1 | -23 | 
15 | Cc1cc(NC(=O)CCC(=O)N(CC(=O)NC2CCCC2)c2ccc(C)c(F)c2)no1 | 6.26 | 
16 | CCOc1ccccc1NC(=O)COc1ccc2ccc(=O)oc2c1 | 5.68 | 
17 | Cc1noc(C)c1S(=O)(=O)N(CC(=O)NCc1ccc(F)cc1)c1ccc(C(C)C)cc1 | -22.4 | 
18 | Cc1nc(Nc2cccc(F)c2)c2oc3ccccc3c2n1 | -29.2 | 
19 | COC(=O)c1ccccc1NC(=O)c1cc(C2CC2)on1 | -14.3 | 
20 | COc1cc(SC)ccc1C(=O)NC(C)C | -29 | 
21 | Nc1cccc(N2C(=O)c3cccc4c(N)ccc(c34)C2=O)c1 |  | 39.8 µM (active)
22 | CCOC(=O)C(CC)Sc1ccc2nnc(-c3cccnc3)n2n1 (stereo not drawn) | -10.8 | 
23 | Cc1cc(F)ccc1NC(=O)c1ccc(NS(=O)(=O)c2cc(C(C)(C)C)ccc2C)cc1 | -11.9 | 
24 | Cc1sc2nc(CSC(C)C(=O)Nc3ccc(C(N)=O)cc3)[nH]c(=O)c2c1C (stereo not drawn) | -40.4 | 
25 | O=c1oc2ccccc2cc1-c1cn2cc(Cc3ccc(F)cc3)sc2n1 | -3.08 | 
26 | Cc1ccc(N(CCCCN2C(=O)c3ccccc3C2=O)C(=O)c2ccc(Cl)s2)cc1 | -1.7 | 

Row | Structure (SMILES) | activity change, negative = inhibition [%] | Potency
27 | CCCC(NC(=O)C(C)Sc1nnnn1C1CC1)c1ccccc1 (stereo not drawn) | -15.9 | 
28 | COc1ccc(OC)c(NC(=O)Cn2cnc3sc(C)c(S(=O)(=O)N4CCN(c5ccccc5OC)CC4)c3c2=O)c1 | -7.8 | 
29 | O=C(C1CC(=O)N(c2ccc(Cl)cc2)C1)N1CCCCCC1 (stereo not drawn) | 0.955 | 
30 | CN(C)c1ccc2c(c1)C(=NO)c1ccccc1-2 |  | 70.8 µM (active)
31 | Nc1c2ccccc2nc2ccccc12 |  | 11.2 µM (active)
32 | O=c1[nH]c2cc(F)ccc2c2ccc(F)cc12 | -28.4 | 
33 | COc1ccc(CNC(=O)CN2C(=O)NC3(CCCCCC3)C2=O)cc1OC | -24.8 | 
34 | O=C(/C=C/c1ccc([N+](=O)[O-])cc1)NCc1ccco1 |  | 28.2 µM (active)
35 | Cc1nn(-c2ccc(Cl)cc2)c2[nH]c(CCl)cc(=O)c12 | -6.79 | 
36 | COC(=O)c1c(C(=O)OC)c(-c2ccc(OC)cc2)n2c1CS(=O)C2 (stereo not drawn) | -14.5 | 
37 | CCOC(=O)C1CN(S(=O)(=O)c2cc(OC)ccc2OC)C1 | -25.9 | 
38 | O=C(C[C@H]1C/C=C\CC[C@@H](Cc2ccc(F)cc2)C(=O)OC[C@H]2CCCN2C1=O)N[C@H](CO)Cc1ccccc1 | -13.8 | 
39 | CCC1COC(c2cccn2Cc2ccc(Cl)cc2)=N1 (stereo not drawn) | 7.96 | 
40 | CN(C)CCCNc1c2ccccc2nc2ccccc12 | -88.9 | 
41 | O=C(Nc1ccccc1)Nc1ncc([N+](=O)[O-])s1 |  | 39.8 µM (active)
42 | Cc1ccc(COC(=O)CCN=C2NS(=O)(=O)c3ccccc32)cc1 | -23.1 | 
43 | O=C(CCc1c[nH]c2ccccc12)NCc1ccco1 | -5.25 | 
44 | CCOc1ccc(NC(=O)CN(C)C(=O)c2ccccc2CCc2ccccc2)cc1OCC | 3.66 | 
45 | CC(C)(CNC(=O)CC1C(=O)NCCN1Cc1cccc(F)c1)N1CCOCC1 (stereo not drawn) | -3.02 | 
46 | CC(=O)c1cccc(NC(=O)C(C)OC(=O)CCc2nc3ccccc3c(=O)[nH]2)c1 (stereo not drawn) | -21.7 | 
47 | Cc1cc(S(=O)(=O)N2CCOCC2)ccc1OCC(=O)Nc1ccc(F)c(Cl)c1 | -25.9 | 
48 | CS(=O)(=O)NN1C(=O)c2ccccc2NC1c1cccc(O)c1 (stereo not drawn) | -27.5 | 
49 | CCCN(C(=O)c1nn(-c2ccc(C)cc2)c(=O)c2c1c1ccccc1n2C)c1ccccc1C | -29.5 | 
50 | Cc1cccc(/C=N/NC(=O)NC23CC4CC(CC(C4)C2)C3)n1 | -19.3 | 
51 | COc1ccc(CCNC(=O)Cn2cc(C(F)(F)F)cc(Cl)c2=O)cc1 | -28.5 | 
52 | CC(=O)N1CCN(c2nnc(-c3ccccc3)c3ccccc23)CC1 | 2.55 | 

Row | Structure (SMILES) | activity change, negative = inhibition [%] | Potency
53 | CC(C)CCN1CCN(C2CCN(c3ccc4c(c3)OCO4)CC2)CC1CCO (stereo not drawn) | -10.5 | 
54 | COc1ccc(C(=O)c2cccc(C(=O)c3ccc(OC)c(C)c3)c2)cc1C | -25.7 | 
55 | Cc1ccc2c(c1)N(CC(=O)NC1CCCc3ccccc31)C(=O)CO2 (stereo not drawn) | 4.19 | 
56 | O=C(COC(=O)c1cccc(-n2cnnn2)c1)c1ccccc1 | -11.8 | 
57 | COc1ccc(-n2c(=O)c3c4c(sc3n(Cc3ccc(C(C)(C)C)cc3)c2=O)CCC4)c(OC)c1 | -17.8 | 
58 | Cc1cc(C)nc(N2CCN(c3nnnn3-c3ccccc3)CC2)n1 | 3.18 | 
59 | CC(=O)Nc1sc2c(c1-c1nc3ccccc3s1)CCN(C(C)C)C2 |  | 3.55 µM (active)
60 | OC(CN1CCCCC1)Cn1c2ccccc2c2cc(Br)ccc21 (stereo not drawn) | -1.59 | 
61 | Cc1cc(C)cc(N(C(=O)c2csnn2)C(C(=O)NC(C)(C)C)c2ccncc2)c1 (stereo not drawn) | -28.2 | 
62 | CCN(CC)c1ccc([N+](=O)[O-])cc1C(=O)O | -28 | 
63 | COc1ccc(S(=O)(=O)N2CCCC(C(F)(F)F)C2)cc1 (stereo not drawn) | -24 | 
64 | CC(=O)OCC(=O)C1=CCC2C3CCC4=CC(=O)C=CC4(C)C3(F)C(OC(C)=O)CC12C (stereo not drawn) | -16.2 | 
65 | O=C(Cc1csc(-c2ccccc2)n1)NCc1ccc(F)cc1 | -25.8 | 
66 | Cc1ccc(C(=O)N2CCCCC2C(=O)O)cc1S(=O)(=O)N1CCCCC1 (stereo not drawn) | -26.3 | 
67 | CCc1cc(C(=O)OC)c(NC(=O)CN2CCN(C(=O)C3CCCO3)CC2)s1 (stereo not drawn) | 7.69 | 
68 | O=C(COC(=O)/C=C/c1ccc([N+](=O)[O-])cc1)NCc1cccs1 | -28.9 | 
69 | Cc1nn(C2CCS(=O)(=O)C2)c(Cl)c1/C=C/C(=O)OCC(=O)c1c[nH]c2ccccc12 (stereo not drawn) | -21.3 | 
70 | Cc1cc(=O)oc2cc(OCC(=O)OCC(=O)Nc3ccc(C(C)C)cc3)ccc12 | -4.51 | 
71 | COc1ccc(NC2CCCN(C(=O)C3(C)CCCCC3)C2)cc1OC (stereo not drawn) | -11.5 | 
72 | COc1ccccc1C(C)NC(=O)c1cc(S(=O)(=O)N2CCCCC2)ccc1C (stereo not drawn) | 0.53 | 
73 | CC(NC(=O)c1ccco1)c1nc(-c2ccc(C(C)(C)C)cc2)no1 (stereo not drawn) | -19.6 | 
74 | CCOc1cc(NC(=S)NCC(C)C)c(OCC)cc1NC(=O)c1ccco1 | -29 | 
75 | CC(Oc1ccc(F)cc1)C(=O)Nc1ccc(S(=O)(=O)NC2=NCCCCC2)cc1 (stereo not drawn) | -5.41 | 
76 | COc1cc(NC(=O)COC(=O)CNC(=O)C2CCCCC2)cc(OC)c1 | -17.5 | 
77 | Cc1cccc(C(=O)N[C@H](C(=O)Nc2ccc(C)c(S(=O)(=O)N(C)C)c2)C(C)C)c1 | -14.5 | 
78 | COc1ccc(C(c2c(C)n(C)n(-c3ccccc3)c2=O)c2c(C)n(C)n(-c3ccccc3)c2=O)c(OC)c1OC | -25.1 | 

Row | Structure (SMILES) | activity change, negative = inhibition [%] | Potency
79 | CN(C)CCN1C(=O)c2cccc3cc([N+](=O)[O-])cc(c23)C1=O |  | 7.94 µM (active)
80 | Cc1ccc2oc(-c3ccc(NC(=O)CC(C)C)cc3)nc2c1 | -28 | 
81 | O=C1CC(Cc2ccccc2)C(=O)N1c1ccc(Cl)cn1 (stereo not drawn) | -9.76 | 
82 | COc1cc(NCCCC(C)N)c2ncccc2c1 (stereo not drawn) |  | 44.7 µM (active)
83 | CNCCCOc1cc(C)cc(C)c1C | -21.6 | 
84 | COc1ccc(S(=O)(=O)NNC(=S)NCCc2ccccc2)c(OC)c1 | -17.7 | 
85 | Cc1cc(C(=O)COC(=O)C23CC4CC(CC(O)(C4)C2)C3)c(C)n1C | -28.2 | 
86 | CC(=O)Nc1ccc2c(c1)NC(=O)CC2 | -12.5 | 
87 | Cc1cc(C)nc(N2CCCC(C(=O)Nc3ccc(F)cc3)C2)n1 (stereo not drawn) | 0.212 | 
88 | O=C1c2ccc3c4c(ccc(c24)C(=O)N1CCCCO)C(=O)N(CCCCO)C3=O |  | 20 µM (active)
89 | CCc1ccc(NC(=O)/C(C#N)=C/c2cc3ccc(C)cc3nc2N2CCOCC2)cc1 | 73.4 | 
90 | CC(=O)Nc1ccc(S(=O)(=O)Nc2nc3ccccc3nc2Nc2ccc(O)c(C(=O)O)c2)cc1 | -17.6 | 
91 | O=C(CSC1=NCCS1)NC(NC(=O)CSC1=NCCS1)c1ccccc1 | -23 | 
92 | COC(=O)Nc1ccc(S(=O)(=O)NNC(=O)c2c(O)c3ccccc3n(C)c2=O)cc1 | -6.74 | 
93 | COc1ccc([N+](=O)[O-])c(OC)c1C(=O)NC(=O)Nc1c(F)c(F)c(F)c(F)c1F | -14.5 | 
94 | COc1ccc(-c2cccc(NS(=O)(=O)c3cc([N+](=O)[O-])ccc3C)c2)nn1 | -26.3 | 
95 | Cc1cccc(NC(=O)c2ccccc2NC(=O)c2ccco2)c1 | -1.8 | 
96 | COC(OC)c1nc(SCC(=O)Nc2cccc(Cl)c2)ncc1C(=O)O | -14 | 
97 | O=C(O)CC(c1cccc2ccccc12)N1Cc2ccccc2C1=O (stereo not drawn) | -11.1 | 
98 | COc1cc(CCC(=O)Nc2ccc(Br)c(C(F)(F)F)c2)cc(OC)c1OC | -23.7 | 
99 | Cc1cc(OCc2cc3c(cc2Cl)OCO3)c2c(C)cc(=O)oc2c1 | -3.98 | 
100 | C=CCn1c2ccccc2c2nnc(SCC(=O)NC(C(=O)OC)C(C)C)nc21 (stereo not drawn) | -32.4 | 
101 | CC1(C)CC(=O)/C(=C\c2cccc([N+](=O)[O-])c2)C(C)(C)N1 | -6.21 | 
102 | CCNc1nc(OCC)nc(N2CCC(Cc3ccccc3)CC2)n1 | 4.46 | 
103 | S=C(NCc1ccco1)N1CCN(c2ccccn2)CC1 | -8.01 | 

Reference: PubChem BioAssay AID651804 (National Center for Advancing Translational Sciences (NCATS), 2012)
